This is an account of results in PubChem BioAssay (NCI).

Each structure is given as a SMILES string. About 83,000 compounds went through this panel and 20% of them were active in at least one assay; those are over-represented in the sample as a whole.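 Results are percent growth after 48 hours of single-concentration exposure. 100 means growth as in untreated cells, lower positive values show inhibition; negative values down to -100 show cell death.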 Activity calls are given as the source filed them. How the source made its calls: active means growth percent below 10; inactive means the rest.

The assay has as its system OVCAR-3 ovarian. The experiment in a line: NCI-60 one-dose screen, 48 h (100 = growth as untreated, 0 = no growth, -100 = all killed). The note with it: 10 µM.
Take `C#CCNC(=O)CCC(=O)OC[C@]12CC[C@@H](C(=C)C)[C@@H]1C1CC[C@@H]3[C@@]4(C)CCCNC(C)(C)[C@@H]4CC[C@@]3(C)[C@]1(C)CC2` (stereo not given in full): the growth was -71% (active).
With `Cc1ccc(-c2nc(Nc3ccc(S(N)(=O)=O)cc3)c3ccccc3n2)cc1` the figure was 61.9% (inactive); with `N#Cc1ccc(-c2nn(-c3ccc(C(=O)O)cc3)cc2CNc2cccc(Br)c2)cc1`, 38.7% (inactive); with `Cc1noc2c(Cc3ccc([N+](=O)[O-])cc3)nn(CC(=O)N/N=C/c3ccc(Br)cc3)c(=O)c12`, 50.1% (inactive).
For the compound `Cc1ccc(/C=C/C(=O)c2ccc(NC(=O)CSc3nnc(-c4c[nH]c5ccccc45)n3-c3ccccc3)cc2)c(C)c1`, the growth was 32% (inactive).
For the compound `O=C1c2ccccc2C(=O)c2c1c(C(=O)c1ccc(Cl)cc1)n1c2ccc2c3ccccc3ccc21`, the growth was 109% (inactive).
In the case of `COc1ccc(C(=O)Nc2sc3c(c2C#N)CCC(=O)C3)cc1C(F)(F)F`, the growth is -6.94% (active).
With `COc1ccc(C2NC(=S)NC(C)=C2C(=O)OC(C)C)cc1OC` (stereo not given), the growth is 113% (inactive).
For the compound `COc1ccc(OC)c(/C=N/NC(=O)c2ccc3nc(-c4ccc(Cl)cc4)[nH]c3c2)c1`, the growth is 89.2% (inactive).
As to `Nc1nc(Nc2ccc(Cl)cc2)n(Cc2cccc(Br)c2)n1`, the growth was -35.3% (active).
As for `O=C(CSc1nnc(-c2ccc3nc(-c4ccc(Cl)cc4)[nH]c3c2)o1)Nc1ccc(Br)cc1`, the growth was -15.9% (active).
Take `COc1cc2c(cc1OC)CN(CCCCOc1cc(O)c3c(=O)cc(-c4ccccc4)oc3c1)CC2`: the growth is 94.9% (inactive).
As for `O=C(CSc1nnc(-c2c[nH]c3ccccc23)n1-c1ccccc1)c1ccc(Br)cc1`, the growth is 42.5% (inactive).
Under `Cc1ccc(/C=C/C(=O)c2ccc(NC(=O)CSc3nnc(-c4c[nH]c5ccccc45)n3-c3ccccc3)cc2)cc1` stands 83.2% (inactive).
With `CC1=C(c2cc(-c3ccc(Cl)cc3)c(C#N)c(N)n2)C(c2ccccc2)NC(=S)N1` (stereo not given) the figure was 17.1% (inactive); with `COc1ccc(-c2cc(-c3cc(C(=O)c4ccccc4)n4ccc(C)cc34)nc(N)c2C#N)cc1`, 60.5% (inactive); with `COc1cc2c3c(n(CCCNCCO)c(=O)c2cc1OC)-c1nc2c(cc1C3=O)OCO2`, -68.5% (active).
With `COc1ccc(/C=C/C(=O)c2ccc(N3CCN(C)CC3)cc2)c(C(F)(F)F)c1` the figure was 46.9% (inactive).
As to `Cn1cc(/C=N/Nc2cccc(Cl)n2)c2ccccc21`, the growth is 63.3% (inactive).
With `COc1ccc(C(=O)CSc2nnc(-c3c[nH]c4ccccc34)n2-c2ccccc2)cc1`, the growth is 53.6% (inactive).
Under `N#Cc1c(NC(=O)c2ccc(C(F)(F)F)c(Cl)c2)sc2c1CCC(=O)C2` stands -57% (active); under `COc1cc(/C=C/C(=O)c2ccc(NC(=O)CSc3nnc(-c4c[nH]c5ccccc45)n3-c3ccccc3)cc2)cc(OC)c1OC`, 66% (inactive).
With `O=C(Nc1cccc([N+](=O)[O-])c1)Nc1cccc([N+](=O)[O-])c1`, the growth was 60.7% (inactive).
For `COc1cc(NC(=O)CSc2nnc(-c3ccc4nc(-c5ccc(Cl)cc5)[nH]c4c3)o2)cc(OC)c1OC`, the growth is 71.8% (inactive).
On to `O=S(=O)(Nc1ncccn1)c1ccc(-n2c(-c3ccc(Br)cc3)nc(-c3ccccc3)c2-c2ccccc2)cc1`, for which the growth was 48.2% (inactive).
For `CCN1CCN(Cc2ccc(C(=O)Nc3cccc(-c4cn(-c5ccc6oc(=O)ccc6c5)nn4)c3)cc2C(F)(F)F)CC1`, the growth is -100% (active).
Turning to `Cc1cc(=O)oc2cc(OCCCCOc3ccc(/C=C/C(=O)Nc4ccc(F)c(Cl)c4)cc3)ccc12`, the growth is 97.2% (inactive).
With `Cc1cc(C)nc(/N=C(\N)Nc2ccc(S(=O)(=O)Nc3nc(C)cc(C)n3)cc2)n1` the figure was 112% (inactive); with `Cc1cccc(-c2nc(Nc3ccccc3C(=O)O)c3ccccc3n2)c1`, 34.1% (inactive).
`C=C1CCC2C3(C)COC(c4cccc(F)c4)OC3CCC2(C)C1CC(O)C1=CCOC1=O` (stereo not given): the growth was 62.1% (inactive).
With `CC1CC(c2ccc(N(C)C)cc2)=NN1c1nc(O)c(C2=c3cc(Br)ccc3=NC2=O)s1` (stereo not given), the growth is 73.6% (inactive).
Regarding `C/C(=N\NC(N)=S)c1ccc(Nc2nc(SC(C)C)nc(-c3ccccc3)c2C#N)cc1`, the growth was 67.3% (inactive).
Turning to `O=c1c2ccccc2nc(COc2ccccc2)n1/N=C/c1ccc(N2CCCC2)cc1`, the growth was 105% (inactive).
For the compound `CN1CCN(Cc2ccc(NC(=O)c3cncc(C#Cc4cnc5ccc(N[C@H]6CCOC6)nn45)c3)cc2C(F)(F)F)CC1`, the growth is -93.7% (active).
`Cn1cc(-c2cc(N)n3nc(-c4c[nH]c5ccc(Br)cc45)cc3n2)c2cc(Br)cnc21`: the growth is -90.4% (active).
`CC(=O)Nc1ccc(-n2cnc3cc(-c4ccc(NS(C)(=O)=O)cc4)ccc32)cc1`: the growth was 63.1% (inactive).
Under `COc1ccccc1C(=O)NNC(=O)CSc1nc2c(c(=O)[nH]1)CCCC2` stands 102% (inactive); under `O=c1[nH]c2ccccc2cc1CSc1ccc(Nc2nccc(-c3ccc(C(F)(F)F)cc3)n2)cc1`, -61.1% (active); under `COc1cnc2c(c1)C(=O)c1c-2n(CCCNCCO)c(=O)c2cc(OC)c(OC)cc12`, 3.13% (active).
For `C/C(=N\N=C\c1ccc(Cl)c([N+](=O)[O-])c1)c1ccc2c(c1)Nc1ccccc1S2`, the growth was 27.5% (inactive).
